Measured values from PubChem BioAssay (NCI).
The panel holds about 83,000 compounds, 20% with a hit somewhere; the sample as a whole holds those more often.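 Negative percent growth values reflect cell death: -40 means 40% of the cells present at the start died, and -100 means all died.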 Active and inactive are the calls of the source. How the source made its calls: active means growth percent below 10; inactive means the rest.

The compounds below were run on HL-60(TB) leukemia (assay: NCI-60 one-dose screen, 48 h (100 = growth as untreated, 0 = no growth, -100 = all killed)). Settings: 10 µM unless noted.

Row | Structure (SMILES) | growth
1 | CCCc1c(C)nc2scc(-c3ccc(Cl)cc3)n2c1=O | 98% (inactive)
2 | Fc1c[c-]c(-c2ccccn2)c(F)c1.Fc1c[c-]c(-c2ccccn2)c(F)c1.[Cl][Pt+].[Cl][Pt+].c1ccc([PH+](C[PH+](c2ccccc2)c2ccccc2)c2ccccc2)cc1 | 6.62% (active)
3 | CCOC(=O)N/N=C/c1ccc(OC)c(OC)c1 | 108% (inactive)
4 | Cc1nn(-c2ccccc2)c2nc3nc4c(c(N)c3c(-c3ccc(Cl)cc3)c12)CCCC4 | 104% (inactive)
5 | COc1ccccc1NC(=O)N=Nc1c(O)[nH]c2ccccc12 | 93.8% (inactive)
6 | CCN(CC)CCCNc1nc(C)cc(Nc2ccc3nc(C)cc(N)c3c2)n1 | 106% (inactive)
7 | O=C(O)CCCN1C(=O)C2C3CCC(C3)C2C1=O (stereo not drawn) | 116% (inactive)
8 | COC(=O)c1ccc(=O)c2nc3/c(=C/O)c(O)cc(=O)c3[nH]c12 | 0.308% (active)
9 | CC(C)c1ccc(COCc2cc(CN3CCCC3)c(O)c3ncccc23)cc1 | -20.3% (active)
10 | C=C(C)[C@@H]1CC[C@]2(C(=O)O)CC[C@]3(C)[C@H](CC[C@@H]4[C@@]5(C)C/C(=C/c6ccc(OC)cc6)C(=O)C(C)(C)[C@@H]5CC[C@]43C)[C@@H]12 | 2.12% (active)
11 | Cc1ccc(Sc2nnc(/N=C3\C(=O)Nc4ccccc43)s2)cc1 | 95.9% (inactive)
12 | CC(=O)[C@@H]1CCC=C2CC[C@]3(C)[C@@H](CC[C@@H]4[C@@]5(C)CCCNC(C)(C)[C@@H]5CC[C@]43C)[C@H]21 | -12.3% (active)
13 | COC(=O)CCOc1ccccc1 | 102% (inactive)
